Assays:
Conditions in all cases: concentration: 1 μM, replicates: in singlicate; n = 1
[1] = system: EIF2AK1
[2] = system: EPHA1
[3] = system: EPHA2
[4] = system: EPHA3
[5] = system: EPHA4
[6] = system: EPHA5
[7] = system: EPHA6
[8] = system: EPHA7
[9] = system: EPHA8
[10] = system: EPHB1
[11] = system: EPHB2
[12] = system: EPHB3
[13] = system: EPHB4
[14] = system: EPHB6
[15] = system: ERBB2
[16] = system: ERBB3
[17] = system: ERBB4
[18] = system: T1, ERK1
T1 construct: gene MAPK3

[19] = system: T2, ERK2
T2 construct: gene MAPK1

[20] = system: T3, ERK3
T3 construct: gene MAPK6
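Further: KINOMEscan kinase panel screen.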

Row | Compound | %Inh [1] [%] | %Inh [2] [%] | %Inh [3] [%] | %Inh [4] [%] | %Inh [5] [%] | %Inh [6] [%] | %Inh [7] [%] | %Inh [8] [%] | %Inh [9] [%] | %Inh [10] [%] | %Inh [11] [%] | %Inh [12] [%] | %Inh [13] [%] | %Inh [14] [%] | %Inh [15] [%] | %Inh [16] [%] | %Inh [17] [%] | %Inh [18] [%] | %Inh [19] [%] | %Inh [20] [%]
1 | Cn1ccc2ncnc(Nc3ccc(Oc4cccc(Cl)c4)c(Cl)c3)c21 | 0 | 0 | 5 | 13 | 0 | 21 | 21 | 94.1 | 86 | 15 | 4 | 0 | 0 | 4 | 100 | 17 | 97 | 2 | 35 | 6
2 | Cl.c1ccc(Cn2ccc3cc(Nc4ncnc5ccccc45)ccc32)cc1 [GW275568] | 5 | 7 | 1 | 40 | 0 | 0 | 0 | 10 | 20 | 4 | 6 | 4 | 18 | 33 | 100 | 29 | 88 | 0 | 0 | 4
3 | FC(F)(F)c1ccc(-c2cc(-c3c[nH]nc3-c3ccccn3)ccn2)cc1 [GW599550] | 100 | 2 | 0 | 13 | 0 | 0 | 0 | 5 | 9 | 30 | 0 | 0 | 8 | 37 | 38 | 16 | 0 | 15 | 0 | 0
4 | COC(=O)c1c(-c2ccccc2)c2cc(Cl)ccc2c(=O)n1Cc1ccc(S(C)(=O)=O)cc1 | 10 | 0 | 8 | 6 | 20 | 4 | 34 | 1 | 7 | 6 | 18 | 24 | 0 | 0 | 0 | 0 | 29 | 0 | 3 | 0
5 | CCn1c(-c2ccncc2)nc2cnccc21 [SB-735216] | 19 | 23 | 5 | 99.1 | 10 | 0 | 16 | 0 | 14 | 0 | 16 | 11 | 7 | 8 | 0 | 33 | 0 | 0 | 0 | 0
6 | Fc1cccc(COc2ccc(Nc3ncnc4nn5ccccc5c34)cc2Cl)c1 [GW689066] | 0 | 11 | 12 | 0 | 0 | 0 | 9 | 0 | 0 | 4 | 0 | 16 | 0 | 1 | 98.2 | 27 | 95.2 | 0 | 0 | 0
7 | CSc1ccc(NC2=C(c3ccccc3Cl)C(=O)NC2=O)cc1 [SB-342411] | 0 | 2 | 27 | 16 | 7 | 0 | 0 | 6 | 14 | 9 | 15 | 0 | 3 | 18 | 0 | 0 | 0 | 5 | 0 | 0
